# Assay results reported in the supplement of paper PMC8866396.
# ± gives the standard deviation of the averaged measurements.
# Assays:
# IL-6-GFP PC-9GR = experiment: cell viability (CCK-8 OD) relative to DMSO control (fraction of control); higher = more viable cells; conditions: compound concentration: 10 uM; treatment time: 48 h
# In short: (§1)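 Each well's viability is its CCK-8 optical density divided by that of the vehicle control well. The cells, PC-9 and PC-9GR lung cancer lines overexpressing IL-6-GFP from a lentiviral construct, were seeded at 3000 cells/well in 96-well plates and exposed for 48 h to each compound of a purchased 510-compound library at a final 10 μM, in two independent replicates.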
# IL-6-GFP PC-9 = experiment: as above; conditions: compound concentration: 10 uM; treatment time: 48 h
# In short: as §1
Structure (SMILES),cell viability (IL-6-GFP PC-9GR),cell viability (IL-6-GFP PC-9)
O=c1c(-c2ccc(O)cc2)coc2cc(O)cc(O)c12 [Genistein],0.975 ± 0.05,0.58 ± 0.32
COC(=O)c1cc(OC)c2c(c1-c1c(CO)cc(OC)c3c1OCO3)OCO2 [Bicyclol],1.16 ± 0.29,0.934 ± 0.097
O=c1[nH]c(=O)n(C2CCCO2)cc1F (stereo not drawn),1.11 ± 0.023,1.01 ± 0.013
Nc1ccc(C(=O)[O-])c(O)c1.[Na+] [Sodium 4-Aminosalicylate],1.02 ± 0.3,0.895 ± 0.055
Nc1nc(=O)c2c(CCc3ccc(C(=O)NC(CCC(=O)[O-])C(=O)[O-])cc3)c[nH]c2[nH]1.[Na+].[Na+] (stereo not drawn) [Pemetrexed],0.483 ± 0.064,0.635 ± 0.1
CN(C)CCOC(c1ccc(Cl)cc1)c1ccccn1.O=C(O)/C=C\C(=O)O (stereo not drawn) [CarbinoxaMine Maleate],1.2 ± 0.26,1.07 ± 0.066
Nc1nc(=S)c2[nH]cnc2[nH]1 [Thioguanine],1.37 ± 0.42,1.2 ± 0.061
CNC(=O)C(NC(=O)C(CC(C)C)C(O)C(=O)NO)C(C)(C)C (stereo not drawn) [Marimastat (BB-2516)],0.915 ± 0.038,1.14 ± 0.19
CNNCc1ccc(C(=O)NC(C)C)cc1.Cl [Procarbazine HCl],1.02 ± 0.16,1.17 ± 0.042
CNCC(O)C(O)C(O)C(O)CO.Cc1c(Nc2ncccc2C(=O)O)cccc1C(F)(F)F [Flunixin Meglumin],1.15 ± 0.12,0.964 ± 0.087
Cc1c(-c2ccc(O)cc2)n(Cc2ccc(OCCN3CCCCCC3)cc2)c2ccc(O)cc12.Cl [Bazedoxifene HCl],0.539 ± 0.098,0.51 ± 0.077
CC(C)(C)c1ccc(C(=O)CCCN2CCC(OC(c3ccccc3)c3ccccc3)CC2)cc1 [Ebastine],0.62 ± 0.3,0.628 ± 0.031
CC(=O)OCC(=O)C1(O)CCC2C3CCC4=CC(=O)CCC4(C)C3C(=O)CC21C (stereo not drawn) [Cortisone acetate],1.29 ± 0.26,1.12 ± 0.1
CCCCC1C(=O)N(c2ccccc2)N(c2ccccc2)C1=O [Phenylbutazone],1.34 ± 0.094,1.25 ± 0.053
CC1(C(=O)O)CCC2(C)CCC3(C)C(=CC(=O)C4C5(C)CCC(OC6OC(C(=O)O)C(O)C(O)C6OC6OC(C(=O)O)C(O)C(O)C6O)C(C)(C)C5CCC43C)C2C1.N (stereo not drawn) [Ammonium Glycyrrhizinate],1.42 ± 0.25,1.31 ± 0.014
CC(C)Cn1cnc2c(N)nc3ccccc3c21 [Imiquimod],0.774 ± 0.57,1 ± 0.24
N#Cc1cc(NC(=O)C(=O)O)c(Cl)c(NC(=O)C(=O)O)c1.NC(CO)(CO)CO.NC(CO)(CO)CO [Lodoxamide Tromethamine],1.14 ± 0.25,1.09 ± 0.083
COc1cc2nccc(Oc3ccc(NC(=O)Nc4cc(C)on4)c(Cl)c3)c2cc1OC [Tivozanib (AV-951)],0.792 ± 0.15,0.353 ± 0.036
O=C(O)c1cc(N=Nc2ccc(S(=O)(=O)Nc3ccccn3)cc2)ccc1O [Sulfasalazine],1.41 ± 0.088,1.22 ± 0.16
Nc1nc(N)c2nc(-c3ccccc3)c(N)nc2n1 [Triamterene],0.591 ± 0.14,0.842 ± 0.038
CC(=O)Nc1cccc(-n2c(=O)n(C3CC3)c(=O)c3c(Nc4ccc(I)cc4F)n(C)c(=O)c(C)c32)c1,1.04 ± 0.14,0.791 ± 0.31
CN(C)c1cc(CNCC(C)(C)C)c(O)c2c1CC1CC3C(N(C)C)C(O)=C(C(N)=O)C(=O)C3(O)C(O)=C1C2=O.Cc1ccc(S(=O)(=O)O)cc1 (stereo not drawn) [Omadacycline tosylate],1.02 ± 0.039,1.3 ± 0.11
"CC(Nc1ncnc2[nH]cnc12)c1cc2cccc(Cl)c2c(=O)n1-c1ccccc1 (stereo not drawn) [Duvelisib (IPI-145, INK1197)]",1.42 ± 0.39,1.1 ± 0.12
NC(CC(=O)N1CCn2c(nnc2C(F)(F)F)C1)Cc1cc(F)c(F)cc1F (stereo not drawn) [Sitagliptin],1.62 ± 0.63,1.14 ± 0.12
CNC(=O)c1ccccc1Sc1ccc2c(/C=C/c3ccccn3)n[nH]c2c1 [Axitinib],0.712 ± 0.0072,0.532 ± 0.05
Cc1cccc(N(C)C(=S)Oc2ccc3ccccc3c2)c1 [Tolnaftate],1.38 ± 0.047,0.8891 ± 0.0065
CC(=O)OC(C)OC(=O)C(C)c1ccc(-c2ccccc2)c(F)c1 (stereo not drawn) [Flurbiprofen Axetil],1.17 ± 0.29,1.16 ± 0.038
Nc1n[n+]([O-])c2ccccc2[n+]1[O-] [Tirapazamine],1.09 ± 0.25,0.676 ± 0.12
NC(CO)(CO)CO [Trometamol],0.932 ± 0.18,1.09 ± 0.061
